Results on nine compounds are retold here after PubChem BioAssay (NCATS).

Each structure is given as a SMILES string. Unmarked numbers belong to inactive results. Inconclusive results are not listed. Activity calls are given as the source filed them. The call rests on the fitted dose curve; in most records, active means well fitted curve in the direction sought with a large enough effect; inconclusive means small, poorly fitted or top-dose-only effect, or another doubt; inactive means no such curve, though single readings can be large; an effect the other way counts as inactive or inconclusive.

Assay [1] in a line: Cellular Toxicity (caspase-3) Mesangial (AID 660).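 Further: combined caspase 3 and 7 activity read by Caspase-Glo luminescence.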 The settings on record: mesangial cells, normalized: DMSO 0%, 100 µM tamoxifen 100%; at 91.7 µM (top of the series). The method in brief: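 Concentration-response qHTS: compound-induced rise in caspase 3/7 luminescence in human mesangial cells after 16 h, normalized to DMSO and 100 uM tamoxifen controls.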
Assay [2] can be described thus: Cellular Toxicity (caspase-3) H-4-II-E (AID 663).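 Further: cells exposed to compound for 16 hr before readout.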 The settings on record: H-4-II-E rat hepatoma, scaled: DMSO 0%, 100 µM tamoxifen 100%; at 92.2 µM (top of the series). The method in brief: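 Rat hepatoma H-4-II-E cells (1500/well) plated 5 hr, then exposed to compound titrations for 16 hr at 37 °C. Caspase-Glo 3/7 luminescence read after 20 min at RT; data normalized to DMSO and 100 uM tamoxifen, AC50 from Hill fits.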

A short description of assay [3]: Cellular Toxicity (caspase-3) Hek293 (AID 664).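 Further: cells exposed to compound for 16 h at 37 °C before readout.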 To be noted: HEK293 caspase-3 activation, DMSO = 0%, 100 µM tamoxifen = 100%; at 92.2 µM (top of the series). The method in brief: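 Activation of caspase-3/7 is measured as increased luminescence from cleaved peptide-aminoluciferin substrate in HEK293 cells treated 16 hours at 37 °C. AC50 values come from Hill-equation fits of concentration-response data.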

Assay [4] is described as follows: Cellular Toxicity (caspase-3) N2a (AID 665).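 Further: compound exposure lasted 16 h at 37 °C before readout.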 A digest of the protocol:
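Plated mouse neuroblastoma N2a cells received titrated compounds for 16 h in complete medium. Caspase activity was then detected with a peptide-aminoluciferin luminescent reagent.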

Assay [5] in a line: Cellular Toxicity (caspase-3) NIH 3T3 (AID 666).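 Further: caspase signal read after 16 h compound exposure; 0% = DMSO basal and 100% = 100 µM tamoxifen stimulation.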 A digest of the protocol: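 Concentration-response qHTS in NIH 3T3 mouse fibroblasts scores caspase-3/7 activation as rising luminescence after 16 hr compound exposure. Signals are scaled between DMSO-only and 100 uM tamoxifen.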
The nature of assay [6]: Cellular Toxicity (caspase-3) Renal Proximal Tubule (AID 667).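 Further: cells exposed to compound for 16 hours at 37 °C before detection.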 Further: potency means the concentration at half of the fitted maximal effect.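 On caspase-3 activation: 0% = DMSO basal and 100% = 10 µM staurosporine.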 To be noted: Potency: caspase-3 activation. The method in brief: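 AC50 derived by standard Hill fit of concentration-response data, normalized between DMSO basal and 10 uM staurosporine as 100% stimulation. Cells: primary rat kidney proximal tubule, 16 h treatment at 37 °C.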
Assay [7] deals with Cytochrome P450 3A4 (Homo sapiens) (UniProt P08684). Put plainly: qHTS Assay for Inhibitors and Substrates of Cytochrome P450 3A4 (AID 884). Further: on the % scale 0 is the no-effect control and ±100 the full control effect; nearly all actives have a fitted effect of over 50% in size. The method in brief:
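20 nM human CYP3A4 with 25 uM Luciferin-PPXE (at KM) in 200 mM KPO4, preincubated 10 min with compound; NADPH regeneration started a 60 min RT reaction. Luciferin detected by luminescence, normalized to 57 uM ketoconazole as full inhibition.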

The nature of assay [8]: Cell Viability - LYMP2-001 (AID 921).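 Further: cells exposed to compound for 24 h at 37 °C; 0% = DMSO only and full inhibition = tetraoctylammonium bromide control wells; nearly all actives have a fitted effect of over 70% in size.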 A digest of the protocol: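 Steps: seed 2500 lymphoblastoid cells/well; 5 hr, 37 C; add compound; 24 hr, 37 C; CellTiter-Glo reagent, 30 min room temperature; read luminescence. Concentration-response modeled by Hill equation for AC50.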
The nature of assay [9]: MultiTox-Fluor Cytotoxicity Assay - LYMP1-001 - Dead Cells (AID 946). The method in brief:
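Cytotoxicity as increased dead-cell protease fluorescence (bis-AAF-R110, 485/520 nm), read 60 min after MultiTox-Fluor reagent. Human lymphoblastoid line exposed 16 h; Hill-fitted AC50, with DMSO as 0% and 15 uM tetraoctylammonium bromide as 100%.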

A short description of assay [10]: MultiTox-Fluor Cytotoxicity Assay - LYMP1-001 - Live Cells (AID 947).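 Further: 0% = DMSO only and full inhibition = tetraoctylammonium bromide control.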
Assay [11] is described as follows: Cell Viability - LYMP1-002 - Assay at 16 hr (AID 948).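 Further: 0% = DMSO alone and full effect = 92 µM tetraoctylammonium bromide.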 A digest of the protocol: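 Seed 2500 LYMP1-002 cells per well in complete medium and hold 5 hr at 37 C. Add compound across a concentration series and incubate 16 hr at 37 C. Add CellTiter-Glo, wait 30 min at room temperature, read luminescence.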
Assay [12] in a line: MultiTox-Fluor Cytotoxicity Assay - LYMP1-002 - Live Cells (AID 955). Further: on the % scale 0 is the no-effect control and ±100 the full control effect. The method in brief:
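Cytotoxicity in the human lymphoblastoid line LYMP1-002 is measured as loss of live-cell protease activity after 16 h treatment in complete culture medium. AC50 is derived from Hill-equation fits of qHTS concentration-response data.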

A short description of assay [13]: MultiTox-Fluor Cytotoxicity Assay - LYMP1-002 - Dead Cells (AID 960). Further: nearly all actives have a fitted effect of over 60% in size. A digest of the protocol: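 Acute cytotoxicity in a human lymphoblastoid line is scored as rising dead-cell protease signal after 16 hr exposure at 37 C, measured fluorometrically (485/520).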
The nature of assay [14]: MultiTox-Fluor Cytotoxicity Assay - LYMP1-003 - Dead Cells (AID 961). Further: nearly all actives have a fitted effect of over 70% in size. Further: potency means the concentration at half of the fitted maximal effect. The method in brief:
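Dead-cell protease release, detected as bis-AAF-R110 fluorescence at 485/520 nm, was measured in LYMP1-003 cells after 16 h compound treatment at 37 C. AC50 values came from Hill-modeled qHTS curves normalized to DMSO (0%) and 15 uM tetraoctylammonium bromide (100%).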

The nature of assay [15]: MultiTox-Fluor Cytotoxicity Assay - LYMP1-003 - Live Cells (AID 962). Further: potency means the concentration at half of the fitted maximal effect. The method in brief:
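Cells plated at 2500 per well and incubated 5 hr; compounds added and incubated 16 hr at 37 C; MultiTox-Fluor reagent added for 60 min at room temperature; fluorescence of liberated AFC measured at 405/510 nm.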

Assay [16] can be described thus: Cell Viability - LYMP1-003 - Assay at 40 hr (AID 964). Further: nearly all actives have a fitted effect of over 60% in size. Further: potency means the concentration at half of the fitted maximal effect. A digest of the protocol:
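This qHTS cytotoxicity screen treats human lymphoblastoid cells (LYMP1-003) with compounds for 40 hr and quantifies cellular ATP via luciferase luminescence.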

The nature of assay [17]: Cell Viability - LYMP1-003 - Assay at 24 hr (AID 963). Further: potency means the concentration at half of the fitted maximal effect. The method in brief:
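Acute toxicity in LYMP1-003 lymphoblastoid cells: 24 hr compound treatment at 37 C, ATP measured with CellTiter-Glo after 30 min at room temperature. AC50 derived by fitting the Hill equation to qHTS titrations.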

A short description of assay [18]: Cell Viability - LYMP2-003 (AID 965).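 Further: cells exposed to compounds for 24 h before reading; nearly all actives have a fitted effect of over 50% in size.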 Further: potency means the concentration at half of the fitted maximal effect. A digest of the protocol:
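Seed 2500 lymphoblastoid cells/well; incubate 5 hr, 37 C; add compounds; incubate 24 hr, 37 C; add CellTiter-Glo, 30 min RT; read luminescence. AC50 from Hill fit.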

Assay [19] addresses Cytochrome P450 3A4 (Homo sapiens) (UniProt P08684). Put plainly: qHTS Assay for Activators of Cytochrome P450 3A4 (AID 885). Further: nearly all actives have a fitted effect of over 65% in size. A digest of the protocol:
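Signal was normalized against complete inhibition by 57 uM ketoconazole. The reaction used 20nM CYP3A4 with 25uM Luciferin-PPXE, 10-min compound preincubation and a 60-min NADPH-supported step at RT.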

Sequence of Cytochrome P450 3A4 (Homo sapiens) (P08684 whole entry, looked up): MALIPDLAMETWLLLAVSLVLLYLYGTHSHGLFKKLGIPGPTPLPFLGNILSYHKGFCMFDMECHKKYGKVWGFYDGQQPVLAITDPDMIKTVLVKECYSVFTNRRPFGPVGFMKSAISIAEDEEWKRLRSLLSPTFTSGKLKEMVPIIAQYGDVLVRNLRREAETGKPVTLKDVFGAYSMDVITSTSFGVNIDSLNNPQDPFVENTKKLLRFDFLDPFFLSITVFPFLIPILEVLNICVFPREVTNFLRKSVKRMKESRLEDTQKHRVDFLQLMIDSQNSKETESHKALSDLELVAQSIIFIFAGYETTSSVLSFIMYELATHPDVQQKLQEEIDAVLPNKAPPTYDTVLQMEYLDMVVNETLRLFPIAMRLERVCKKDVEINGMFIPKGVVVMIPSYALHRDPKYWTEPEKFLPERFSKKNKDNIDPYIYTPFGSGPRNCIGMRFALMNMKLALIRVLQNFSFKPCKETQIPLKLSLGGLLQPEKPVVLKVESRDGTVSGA

In the case of `Cc1ccccc1C=O`, the caspase-3 activation in [1] was -0.421%; in [2], 0.931%; in assay [3], 1.08%. The compound was classed as inactive in [4], in [5], in [9], in assay [10], in assay [11] and in assay [12]. In addition, the outcome in assay [13] was inactive. For the same compound, the Potency result in assay [6], in assay [7], in assay [8], in assay [14], in [15] and in assay [16] was “inactive” each time.
As to `O=Nc1ccc(NO)cc1`, the figures for the caspase-3 activation in [1], in assay [2] and in assay [3] were 0.317%, 1.96% and 11.4%, respectively. The call in [4], in assay [9], in assay [12] and in assay [13] was inactive. Moreover, the Potency result in assay [6], in [7], in assay [14], in assay [17] and in [16] was “inactive” in each case. In addition, the Potency in assay [18] is 50.1 µM (active).
For `CC1=C(/C=C/C(C)=C/C=C/C(C)=C\C=O)C(C)(C)CCC1`, the results for the caspase-3 activation in [1] and in [2] were 90.3% (active) and 113% (active), respectively. The Potency in assay [6] was 31.6 µM (active); in [14], 31.6 µM (active); in assay [15] it was 50.1 µM (active); in [17] it was 63.1 µM (active); in assay [16] it was 50.1 µM (active); in assay [18], 39.8 µM (active). For the same compound, the compound was classed as inactive in assay [19].
Turning to `CCc1ccccc1`, the caspase-3 activation in assay [1] is -1.29%; in assay [2], 1.3%; in assay [3] it was -0.962%. Also, the compound was called inactive in [4], in [5], in assay [9], in assay [10], in [11] and in [12]. For the same compound, the compound was classed as inactive in [13]. In addition, the Potency entry in assay [6], in [7], in assay [8], in assay [14], in assay [15] and in assay [17] was “inactive” in each case. Further, in assay [18], the Potency result is “inactive”.
Consider `Cc1cccc([N+](=O)[O-])c1C(=O)O`, for which the caspase-3 activation is -0.481% in [1], 1.44% in assay [2] and 2.11% in [3]. For the same compound, the outcome in [4], in assay [5], in assay [9], in [10], in [11] and in [12] was inactive. Besides, in [13], the result was inactive. Also, the Potency result in assay [6], in assay [7], in assay [8], in assay [15], in assay [17] and in assay [16] was “inactive” each time. For the same compound, the Potency result in assay [18] is “inactive”.
For `Cc1ccc(C(C)(C)C)cc1`, the caspase-3 activation in [1] is -0.798%; in [2], 0.123%; in [3], -1.91%. Moreover, the outcome in [4], in assay [5], in assay [9], in assay [11], in assay [12] and in assay [13] was inactive. The Potency entry in [6], in assay [7], in [8], in assay [15], in assay [17] and in [16] was “inactive” throughout. In addition, the Potency result in assay [18] is “inactive”.
Turning to `CCC(C)(C)C`, the caspase-3 activation in assay [1] is 0.949%; in assay [2] it was -0.587%; in assay [3], -1.96%. For the same compound, the result in [4], in assay [5], in assay [9], in assay [10], in [11] and in assay [12] was inactive. Moreover, the compound was classed as inactive in [13]. Further, the Potency entry in assay [6], in assay [7], in assay [8], in assay [15], in assay [17] and in assay [16] was “inactive” in each case. In addition, the Potency result in assay [18] is “inactive”.
For the compound `Nc1cccc(O)c1`, the values for the caspase-3 activation in assay [1], in [2] and in assay [3] were 0.168%, -0.484% and 1.1%, respectively. The result in [4], in assay [5], in assay [9], in assay [10], in [11] and in assay [12] was inactive. The result in assay [13] was inactive. Further, the Potency entry in assay [6], in assay [7], in [8], in assay [14], in [17] and in assay [16] was “inactive” each time. The Potency result in assay [18] is “inactive”.
For `O=C(O)c1ccccc1[N+](=O)[O-]`, the values for the caspase-3 activation in assay [1], in assay [2] and in [3] were 0.745%, 1.85% and 2.82%, respectively. The compound was called inactive in assay [4], in [5], in [9], in assay [10], in assay [11] and in assay [12]. Moreover, the Potency result in assay [6], in [7], in assay [8], in [14], in assay [15] and in [17] was “inactive” each time. The Potency entry in assay [16] and in assay [18] was “inactive” each time.
